According to PubChem BioAssay AID1259245 (Vanderbilt High Throughput Screening Facility, 2017):
Hit rate of the full screen: of about 40,000 compounds, about 1,400 (3.5%) were called active.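 The calls were made as follows: active = any of four per-well response measures lying three or more SD from its plate-wide compound average, in either direction; inactive = the rest, inconclusive results apart.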 For the sample, actives were picked, then their nearest neighbours and some compounds at random.

Biological target: Voltage-dependent calcium channel gamma-2 subunit (Mus musculus) + Glutamate receptor 2 (Rattus norvegicus) (UniProt O88602+P19491)
Sequence (O88602 whole entry, looked up): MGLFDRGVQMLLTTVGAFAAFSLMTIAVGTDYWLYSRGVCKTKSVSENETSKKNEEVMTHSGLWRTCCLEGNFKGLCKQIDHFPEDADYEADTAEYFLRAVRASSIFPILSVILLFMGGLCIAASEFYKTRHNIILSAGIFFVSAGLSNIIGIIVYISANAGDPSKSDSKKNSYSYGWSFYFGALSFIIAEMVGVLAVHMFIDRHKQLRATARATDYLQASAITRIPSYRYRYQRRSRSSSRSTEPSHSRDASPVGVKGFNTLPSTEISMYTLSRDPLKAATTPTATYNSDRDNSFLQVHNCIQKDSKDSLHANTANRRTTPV
Sequence (P19491 whole entry, looked up): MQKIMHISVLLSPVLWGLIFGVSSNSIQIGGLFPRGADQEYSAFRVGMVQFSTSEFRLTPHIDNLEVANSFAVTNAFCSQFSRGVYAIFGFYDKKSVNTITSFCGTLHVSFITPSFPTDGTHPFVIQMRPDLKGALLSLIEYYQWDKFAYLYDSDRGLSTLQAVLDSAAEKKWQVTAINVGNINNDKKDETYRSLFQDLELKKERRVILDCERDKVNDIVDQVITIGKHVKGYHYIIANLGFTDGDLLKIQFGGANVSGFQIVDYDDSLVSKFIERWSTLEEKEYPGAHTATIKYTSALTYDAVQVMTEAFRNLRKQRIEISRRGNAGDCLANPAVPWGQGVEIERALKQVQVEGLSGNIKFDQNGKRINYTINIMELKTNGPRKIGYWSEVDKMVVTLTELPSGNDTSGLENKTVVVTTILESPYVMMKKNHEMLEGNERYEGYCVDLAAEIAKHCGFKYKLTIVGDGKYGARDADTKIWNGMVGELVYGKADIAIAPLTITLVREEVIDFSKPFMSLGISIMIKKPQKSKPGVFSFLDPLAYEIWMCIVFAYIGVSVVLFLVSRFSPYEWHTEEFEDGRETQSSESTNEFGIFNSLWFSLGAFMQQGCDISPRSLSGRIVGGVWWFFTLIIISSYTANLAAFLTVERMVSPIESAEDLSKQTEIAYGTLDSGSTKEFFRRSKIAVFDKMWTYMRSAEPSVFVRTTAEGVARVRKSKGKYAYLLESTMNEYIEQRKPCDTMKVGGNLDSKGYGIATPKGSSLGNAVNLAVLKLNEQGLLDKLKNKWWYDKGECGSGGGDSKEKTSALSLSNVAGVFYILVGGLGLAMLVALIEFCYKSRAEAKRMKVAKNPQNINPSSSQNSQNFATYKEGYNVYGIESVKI
Assay: modulators of GluA2-stargazin AMPA receptor complexes, primary screen, cell-based, membrane potential dye (AID 1259245)
Details: HEK293 GluA2+stargazin, membrane potential dye (FDSS), glutamate EC50, at 30 µM, hits were called plate by plate, in both directions; compound max-min signal: compound-alone response (agonism); glutamate slope, % of max: measured here: glutamate response slope, % max

Compound | compound max-min signal | glutamate response, % of max | glutamate slope, % of max [%]
COc1ccc(SCCC(=O)N2CCN(c3nc4ccc(F)cc4s3)CC2)cc1 | 0.0995 | 50.5% (inactive) | 60.6
CCOc1ccccc1NC(=O)CSc1cc(N2CCC(C(=O)NC3CC3)CC2)ncn1 | 0.107 | 24% (inactive) | 50.5
Cc1nn(-c2ccccc2)c2ncc(C(=O)Nc3ccc(F)cc3F)c(Cl)c12 | 0.0815 | 20.8% (inactive) | 43.5
Cn1c(=O)c2c(ncn2CCc2ccccc2)n(C)c1=O | 0.12 | 41.9% (inactive) | 67.6
CSc1ccccc1NC(=O)c1nc(-c2cnccn2)no1 | 0.143 | 23.2% (inactive) | 49.2
COc1cccc(NC(=O)c2ccc(=O)n(Cc3cccc(C(F)(F)F)c3)c2)c1 | 0.0915 | 23.5% (inactive) | 41.6
Cc1[nH]c(=O)[nH]c(=O)c1CC(=O)N1CCN(S(C)(=O)=O)CC1 | 0.153 | 46.3% (inactive) | 86.1
CCSc1ccccc1C(=O)NCC(O)(c1ccccc1)C1CC1 (centres undefined) | 0.0554 | 28.7% (active) | 57.8
Cc1ccc(-c2nc3c(C)cc(C)cc3c(=O)o2)cc1 | 0.127 | 23.3% (inactive) | 45.9
Cc1cc(S(=O)(=O)NCC2(O)CCCC2)ccc1F | 0.0902 | 36% (inactive) | 60.8
COc1ccc(Cl)cc1NC(=O)NCC#CCN1CCc2ccccc2C1 | 0.108 | 30.6% (inactive) | 53.9
COc1ccccc1CCNC(=O)C(=O)Nc1cc([N+](=O)[O-])ccc1C | 0.125 | 47.7% (inactive) | 62.3
CCn1nnc2c(N3CCN(CC(=O)Nc4c(C)cc(C)cc4C)CC3)ncnc21 | 0.0423 | 21.5% (inactive) | 39.9
COc1cccc2sc(N(Cc3ccco3)C(=O)CSCc3ccccc3)nc12 | 0.0832 | 31.9% (inactive) | 54.9
CCc1nc2sc(C(c3ccc(F)c(F)c3)N3CCN(C(C)=O)CC3)c(O)n2n1 (centres undefined) | 0.111 | 52.6% (inactive) | 74.4
CS(=O)(=O)N1CCCCC1C(=O)Nc1nc(-c2ccccn2)cs1 (centres undefined) | 0.116 | 43% (inactive) | 58.9
CCCCN1CC(c2nc3ccccc3n2CCOc2ccc(C)cc2)CC1=O (centres undefined) | 0.135 | 45.7% (inactive) | 78.7
CCOc1ccc(S(=O)(=O)NCC(O)c2ccsc2)cc1F (centres undefined) | 0.128 | 48.1% (inactive) | 69
Cc1cc(C)c2c(n1)sc1c(=O)n(CC(=O)Nc3ccccc3Br)cnc12 | 0.125 | 47% (inactive) | 70.2
C=CCOC(=O)COc1ccc2c(c1)O/C(=C\c1cc(OC)ccc1OC)C2=O | 0.106 | 58.4% (inactive) | 60.4
COc1ccc(SCC(=O)Nc2sc3c(c2C(N)=O)CCN(C(C)=O)C3)cc1 | 0.106 | 34.1% (inactive) | 58.5
NS(=O)(=O)c1ccc(CNC(=O)Cc2csc(Nc3cccc(Cl)c3)n2)cc1 | 0.171 | 32.8% (inactive) | 56.3
O=S(=O)(c1ccc(F)cc1F)N1CCN(c2ccc(-c3cccs3)nn2)CC1 | 0.0403 | 12.3% (inactive) | 30.1
O=C(NCCn1ncc2c(N3CCOCC3)ncnc21)c1ccc2c(c1)OCO2 | 0.0657 | 28.9% (inactive) | 49.6
CCOC(=O)N1CCc2c(sc(NC(=O)c3ccccc3Cl)c2-c2nc3ccccc3s2)C1 | 0.11 | 43.3% (inactive) | 61.3

Compound | compound max-min signal | glutamate response, % of max | glutamate slope, % of max [%]
COc1ccc(C(CNC(=O)c2ccccc2Cl)N2CCOCC2)cc1 (centres undefined) | 0.07 | 35.7% (active) | 45.9
COc1ccc(-n2nnc3c(N4CCN(C(=O)C(C)Oc5ccccc5)CC4)ncnc32)cc1 (centres undefined) | 0.0918 | 83.4% (active) | 124
O=C(NCC(O)(c1ccccc1)C1CC1)c1ccccc1Br (centres undefined) | 0.0722 | 13.9% (inactive) | 40
COc1cc(C)c(C)cc1S(=O)(=O)NCC(O)c1ccc(C(F)(F)F)cc1 (centres undefined) | 0.216 | 20.5% (active) | 36
CCOc1ccc(C)cc1S(=O)(=O)Nc1cc(Cl)ccc1O | 0.184 | 20.5% (inactive) | 42.7
O=C(CSc1ccc(NC(=O)c2ccco2)nn1)Nc1ccc(OC(F)(F)F)cc1 | 0.106 | 19.5% (inactive) | 37.1
CCCn1c(N2CCC(C(N)=O)CC2)nc2c1c(=O)n(C)c(=O)n2C | 0.0828 | 24.8% (inactive) | 45.3
COC(=O)c1ccc(NC(=O)CSc2nc(-c3ccccc3)c(N)s2)cc1 | 0.12 | 38.3% (inactive) | 63
Cc1cc(S(=O)(=O)NCCn2nc(-c3ccc(F)cc3)ccc2=O)ccc1F | 0.0676 | 28.5% (inactive) | 55.6
CC(=O)c1sc(NC(=O)C2CCCN(S(C)(=O)=O)C2)nc1-c1ccccc1 (centres undefined) | 0.126 | 21.7% (inactive) | 40.2
CC(Oc1ccccc1)C(=O)N1CCN(c2ncnc3c2nnn3-c2ccc(Cl)cc2)CC1 (centres undefined) | 0.0923 | 46% (inactive) | 58.4
COc1ccc(N2CCN(CCNS(=O)(=O)c3ccc(Cl)s3)CC2)cc1 | 0.131 | 37.9% (inactive) | 47.8
CCCC(CCC)C(=O)Nc1cc(C)nn1-c1nc2c(cnn2-c2cccc(Cl)c2)c(=O)[nH]1 | 0.134 | 34% (inactive) | 47.5
CC(=O)N1CC(C(=O)Nc2cccc3nsnc23)C1 | 0.0775 | 30.1% (inactive) | 49.8
CCOC(=O)N1CCN(/C=C(\C#N)C(=O)Nc2ccccc2)CC1 | 0.158 | 47.6% (inactive) | 78
COC(=O)c1c(NC(=O)CC2NCCNC2=O)sc(C)c1C (centres undefined) | 0.0942 | 53% (active) | 55.8
Cc1cc(NC(=O)C(C)Oc2ccccc2)n(-c2nc3c(cnn3-c3ccc(C)c(C)c3)c(=O)[nH]2)n1 (centres undefined) | 0.407 | 19.4% (active) | 19.7
CCN1CC(c2nc3ccccc3n2Cc2ccc(Cl)c(Cl)c2)CC1=O (centres undefined) | 0.144 | 41.2% (inactive) | 66.5
O=S(=O)(CCCOc1ccc(F)cc1)NCCCc1ccccc1 | 0.118 | 50.6% (inactive) | 66.1
CCOC(=O)c1ccc(-n2c(C)c(C)n3c4c(=O)n(CC)c(=O)n(C)c4nc23)cc1 | 0.126 | 48.1% (inactive) | 62.4
COc1ccc(-c2ccc(=O)n(CCCC(=O)Nc3ccccc3-c3ccccc3)n2)cc1 | 0.0404 | 21.1% (inactive) | 39
O=[N+]([O-])c1cccc(CSc2nnc(-c3ccncc3)o2)c1 | 0.0611 | 20.8% (inactive) | 47.1
Cn1cccc1C(CNS(=O)(=O)c1ccc(F)cc1)N1CCOCC1 (centres undefined) | 0.0736 | 28.1% (inactive) | 55.5
COc1ccc(CC(=O)NCCOc2cc(C)cc(C)c2)cc1OC | 0.0873 | 52% (inactive) | 63.4
CCOc1ccc2nc(NC(=O)c3ccc(S(=O)(=O)Nc4cccnc4)o3)sc2c1 | 0.179 | 32% (active) | 55.6

Compound | compound max-min signal | glutamate response, % of max | glutamate slope, % of max [%]
CCCC(=O)N1CCN(c2ccc(Nc3cc(C)ccn3)nn2)CC1 | 0.194 | 23.7% (active) | 43.2
COc1ccc(S(=O)(=O)Nc2ccc(N3CCCCS3(=O)=O)cc2)cc1F | 0.0701 | 25.7% (inactive) | 44.9
O=S(=O)(NCC(O)c1ccsc1)c1cccs1 (centres undefined) | 0.105 | 47.4% (inactive) | 63.3
COc1ccccc1NC(=O)Cn1cc(-c2nnc(-c3ccco3)o2)c2ccccc21 | 0.137 | 42.8% (inactive) | 63.9
COc1ccc(Cl)cc1NC(=O)CC1C(=O)NCCN1C(=S)Nc1ccccc1 (centres undefined) | 0.205 | 26.6% (active) | 35.6
O=C(COc1ccc(Cl)cc1)NCCOc1ccc2nnc(-c3cccc(F)c3)n2n1 | 0.0351 | 38.7% (inactive) | 69.7
COC(=O)c1ccc(CSc2cc(N3CCN(c4ccccc4F)CC3)ncn2)o1 | 0.0593 | 58.6% (active) | 59.5
COC(=O)c1ccsc1NC(=O)CC1Sc2ccccc2NC1=O (centres undefined) | 0.0707 | 30.1% (inactive) | 49.8
COc1ccc(NC(C)=O)cc1NC(=O)c1ccc(=O)[nH]n1 | 0.159 | 38.5% (active) | 57.1
O=C(c1ccc(Cl)s1)N1CCC(c2ccsc2)CC1 | 0.0754 | 43.8% (inactive) | 57
COc1ccc(-n2nc3c(c2NC(=O)C(=O)NC2CCCC2)CS(=O)(=O)C3)cc1 | 0.0561 | 41.9% (inactive) | 51.3
COc1cccc(C(CNC(=O)c2ccc(OC(C)C)cc2)N2CCOCC2)c1 (centres undefined) | 0.0693 | 22.5% (inactive) | 42.1
COc1ccc(OC)c2sc(N(Cc3ccccn3)C(=O)Cc3ccc(S(C)(=O)=O)cc3)nc12 | 0.0642 | 28.9% (inactive) | 45.5
COc1ccc2nc(N(CCN3CCOCC3)C(=O)c3ccccc3S(C)(=O)=O)sc2c1 | 0.0288 | 22.5% (inactive) | 42.4
CC(C)c1ccc(NC(=O)C(=O)NCCN2CCN(c3ccc(Cl)cc3)CC2)cc1 | 0.121 | 29.8% (inactive) | 55.1
O=C(c1ccno1)N1CCN(c2nc3ccc([N+](=O)[O-])cc3s2)CC1 | 0.188 | 27.8% (active) | 50.2
Cc1cc(C)n(CCNC(=O)c2nc(-c3cnccn3)no2)n1 | 0.147 | 48.6% (inactive) | 86.3
Cc1cc(C)c2c(n1)sc1c(=O)n(CC(=O)Nc3ccc(F)cc3F)cnc12 | 0.126 | 45.2% (inactive) | 70.3
CCCN(CCC)S(=O)(=O)c1cc([N+](=O)[O-])ccc1C | 0.0514 | 71% (active) | 88.7
O=C(Nc1ccc([N+](=O)[O-])cc1Br)c1ccncc1 | 0.216 | 21.7% (active) | 38.8
Cn1cc(C(=O)NCc2c(F)cccc2F)nn1 | 0.0862 | 93.4% (active) | 99.8
Cc1ccc(C(=O)Nc2ccc(SCC(=O)NCc3ccc4c(c3)OCO4)nn2)cc1 | 0.0549 | 27.8% (inactive) | 49.8
CSc1ccccc1C(=O)NCC(C)(O)C1CC1 (centres undefined) | 0.0943 | 38.3% (inactive) | 57.1
